In PubChem BioAssay:
The source made the active and inactive calls.

How the values were obtained:
Albumin (Bos taurus) = Albumin (Bos taurus) (UniProt P02769); assay: bovine serum albumin binders on microarray, profiling panel, artefact control for SMM control protein annotation, biochemical, small-molecule microarray, Alexa647 label, 635/667 nm fluorescence (AID 1118); settings: BSA-A647 binding, fluorescence 635 nm, higher = more signal;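 further: score merges 667 nm emission intensity and signal-to-noise per printed compound spot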
[1] = small-molecule microarray binders of probe aXIP, primary screen, biochemical, NeuroSMM set, 635/667 nm fluorescence (AID 1119); settings: higher = more signal, called active from +8 up or from −8 down;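 further: probe is the protein aXip251-270 applied at 1 µg/mL to compound-printed slides; binding of probe to printed compounds measured as 667 nm fluorescence plus signal to noise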
[2] = small-molecule binders of probe aNOTCH3, primary screen, biochemical, small-molecule microarray, 635/667 nm fluorescence (AID 1120); settings: higher = more signal;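 further: probe is a biotin-tagged antibody raised against NOTCH3 rather than NOTCH3 protein; score merges spot fluorescence near 667 nm with spot signal to noise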
[3] = small-molecule binders of probe aNOTCH2, primary screen, biochemical, small-molecule microarray, 635/667 nm fluorescence (AID 1121); settings: higher = more signal;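 further: score merges feature fluorescence read at 667 nm with its signal to noise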
[4] = molecular target: Carbonic anhydrase 2 (Homo sapiens) (UniProt P00918); assay: CAII small-molecule binders, profiling panel, biochemical, small-molecule microarray, Alexa647-labelled CAII (AID 1122); settings: CAII-A647 binding fluorescence, higher = more signal
[5] = COS7 lysate on small-molecule microarray, probe aHis, 635 nm (AID 1123); settings: COS7 cell lysate, fluorescence, higher = more signal;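 further: z-score combines 667nm fluorescence intensity with signal-to-noise per printed compound spot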
[6] = compound binding in COS7 lysate, probe aLAP1, primary screen, cell lysate, small-molecule microarray (AID 1124); settings: probe aLAP1, fluorescence, higher = more signal;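 further: lysate comes from COS7 cells expressing LAP1 and is applied at 0.3 µg/mL; score merges spot fluorescence near 667 nm with signal-to-noise over triplicate slides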
Sam68 (KHDRBS1) = assay: Sam68 small-molecule binders, primary screen, biochemical, small-molecule microarray, 635 nm fluorescence (AID 1125); settings: small-molecule microarray binding, higher = more signal;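 further: score merges 667 nm channel intensity with signal to noise over triplicate slides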
[7] = system: Chordin-like protein 2 (CHRDL2); assay: CHRDL2 small-molecule binders, primary screen, biochemical, small-molecule microarray, 635 nm fluorescence (AID 1126); settings: small-molecule microarray binding, fluorescence 635 nm; higher = more signal;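 further: printed compound slides probed with Chrdl2 protein at 4 µg/mL for 1 h at 4 C; score merges 667 nm emission intensity with signal to noise over three replicate slides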
[8] = molecular target: Concanavalin-A (Canavalia ensiformis) (UniProt P02866); assay: ConA small-molecule binders, primary screen, artefact control for SMM control protein annotation, biochemical, small-molecule microarray, Alexa647 label, 635 nm (AID 1127); settings: ConA-A647 binding fluorescence, higher = more signal;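 further: z combines 667 nm emission intensity with signal-to-noise across three replicate slides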
[9] = anti-His antibody binders, primary screen, artefact control for SMM control protein annotation, biochemical, small-molecule microarray, 635 nm fluorescence (AID 1128); settings: anti-His Alexa647 antibody binding, higher = more signal;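 further: score merges feature fluorescence with signal-to-noise for each printed compound spot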
[10] = system: Human papillomavirus type 1a E7 protein (residues 1-88); assay: HPV1a E7 small-molecule binders, primary screen, biochemical, small-molecule microarray, residues 1-88, 635 nm (AID 1129); settings: small-molecule microarray binding, fluorescence 635 nm; higher = more signal
[11] = molecular target: Focal adhesion kinase 1 (Homo sapiens) (UniProt Q05397); assay: small-molecule microarray binders of FAK, primary screen, biochemical, 635/667 nm fluorescence, BSA, DTT (AID 1130); settings: PTK2 binding, 635 nm fluorescence, higher = more signal;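 further: composite of spot emission at 667 nm and signal to noise over triplicate slides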
[12] = system: Fibrinogen (Alexa647-labelled); assay: fibrinogen binders on compound microarrays, profiling panel, artefact control for SMM control-protein annotation, biochemical, small-molecule microarray, 635/667 nm fluorescence (AID 1131); settings: fibrinogen-A647 binding fluorescence, higher = more signal;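 further: z-score merges 667 nm fluorescence with per-spot signal-to-noise over triplicate slides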
[13] = molecular target: Follistatin (Homo sapiens) (UniProt P19883); assay: follistatin binders on small-molecule microarrays, primary screen, biochemical, small-molecule microarray, 635/667 nm fluorescence (AID 1132); settings: FST binding, 635 nm fluorescence, higher = more signal
[14] = molecular target: Fibroblast growth factor 2 (Homo sapiens) (UniProt P09038); assay: FGF2 binders on small-molecule microarrays, primary screen, biochemical, small-molecule microarray, 635/667 nm fluorescence (AID 1133); settings: small-molecule microarray binding, FGF2, fluorescence 635/667; higher = more signal
[15] = mitochondrial membrane potential change in A549 cells, profiling panel, cell-based, JC-1 fluorescence, basal, 24 h, 100 nL (AID 1138); settings: higher = more signal;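 further: A549 lung adenocarcinoma cells under basal conditions with no added stimulus; test concentration not given here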
Lefty1 = Lefty1 binders on small-molecule microarrays, primary screen, biochemical, small-molecule microarray, 635/667 nm fluorescence (AID 1139); settings: small-molecule microarray binding, fluorescence 635/667; higher = more signal
[16] = system: wheat germ agglutinin (Triticum aestivum), Alexa647-labelled; assay: wheat germ agglutinin binders on compound microarrays, profiling panel, artefact control for SMM control-protein annotation, biochemical, small-molecule microarray, 635/667 nm fluorescence (AID 1140); settings: WGA-A647 binding, 635 nm fluorescence, higher = more signal;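 further: score merges 667 nm feature emission with signal to noise over triplicate slides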
[17] = molecular target: Luciferin 4-monooxygenase (Photinus pyralis) (UniProt P08659); assay: firefly luciferase enzyme inhibitors, primary screen, biochemical, luminescence, purified enzyme, 2006 set (AID 1141); settings: SteadyGlo luminescence, 30 min, higher = more signal, called active from +8 up or from −8 down;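 further: cell-free assay with purified firefly luciferase at 100 ng per well in PBS; test concentration not given here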
Luciferin 4-monooxygenase (Photinus pyralis), sequence (P08659 whole entry, looked up): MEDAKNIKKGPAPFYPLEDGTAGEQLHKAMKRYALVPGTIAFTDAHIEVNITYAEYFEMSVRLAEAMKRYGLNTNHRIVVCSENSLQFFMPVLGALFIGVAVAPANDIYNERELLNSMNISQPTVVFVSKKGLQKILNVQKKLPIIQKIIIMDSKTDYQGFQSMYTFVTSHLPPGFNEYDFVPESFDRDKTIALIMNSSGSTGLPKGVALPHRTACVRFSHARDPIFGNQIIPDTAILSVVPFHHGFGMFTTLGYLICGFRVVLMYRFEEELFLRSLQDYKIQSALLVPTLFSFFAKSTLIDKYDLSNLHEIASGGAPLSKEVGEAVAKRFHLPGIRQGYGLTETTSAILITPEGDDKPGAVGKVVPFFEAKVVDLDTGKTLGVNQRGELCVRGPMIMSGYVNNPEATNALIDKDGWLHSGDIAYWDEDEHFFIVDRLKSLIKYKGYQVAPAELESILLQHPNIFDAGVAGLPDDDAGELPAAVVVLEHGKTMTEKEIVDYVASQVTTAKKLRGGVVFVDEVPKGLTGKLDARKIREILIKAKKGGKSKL

Follistatin (Homo sapiens), sequence (P19883 whole entry, looked up): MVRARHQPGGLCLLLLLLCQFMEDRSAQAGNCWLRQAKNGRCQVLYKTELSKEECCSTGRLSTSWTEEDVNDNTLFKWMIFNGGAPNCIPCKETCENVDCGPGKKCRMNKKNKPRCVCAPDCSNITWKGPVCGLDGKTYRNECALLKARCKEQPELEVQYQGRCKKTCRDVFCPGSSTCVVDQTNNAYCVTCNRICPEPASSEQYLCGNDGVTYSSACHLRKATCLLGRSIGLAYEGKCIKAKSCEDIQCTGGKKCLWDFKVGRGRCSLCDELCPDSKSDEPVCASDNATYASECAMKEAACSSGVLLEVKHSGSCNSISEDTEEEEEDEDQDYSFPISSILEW
Albumin (Bos taurus), sequence (P02769 whole entry, looked up): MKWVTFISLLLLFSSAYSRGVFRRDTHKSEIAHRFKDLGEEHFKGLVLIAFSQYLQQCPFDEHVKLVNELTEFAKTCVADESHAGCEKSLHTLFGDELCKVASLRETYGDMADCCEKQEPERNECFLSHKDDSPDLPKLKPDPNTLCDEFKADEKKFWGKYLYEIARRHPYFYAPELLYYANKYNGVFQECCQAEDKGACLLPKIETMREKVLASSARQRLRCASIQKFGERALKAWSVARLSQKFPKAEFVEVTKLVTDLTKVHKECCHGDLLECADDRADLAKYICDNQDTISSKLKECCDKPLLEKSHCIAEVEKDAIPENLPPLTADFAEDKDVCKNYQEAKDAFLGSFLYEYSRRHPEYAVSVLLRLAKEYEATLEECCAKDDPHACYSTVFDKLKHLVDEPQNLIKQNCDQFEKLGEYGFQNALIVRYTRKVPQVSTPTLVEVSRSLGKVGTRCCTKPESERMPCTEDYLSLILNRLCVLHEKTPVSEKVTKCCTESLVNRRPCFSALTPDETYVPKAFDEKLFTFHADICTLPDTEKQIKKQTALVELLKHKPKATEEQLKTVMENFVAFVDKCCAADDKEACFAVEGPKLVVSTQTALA
Concanavalin-A (Canavalia ensiformis), sequence (P02866 whole entry, looked up): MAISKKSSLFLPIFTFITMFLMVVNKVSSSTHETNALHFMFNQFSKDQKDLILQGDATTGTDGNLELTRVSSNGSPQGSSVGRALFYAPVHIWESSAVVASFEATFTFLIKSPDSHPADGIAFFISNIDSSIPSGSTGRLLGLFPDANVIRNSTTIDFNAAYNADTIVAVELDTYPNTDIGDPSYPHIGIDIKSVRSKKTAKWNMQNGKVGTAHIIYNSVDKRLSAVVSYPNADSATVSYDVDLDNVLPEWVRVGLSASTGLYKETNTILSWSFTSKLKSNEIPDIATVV
Fibroblast growth factor 2 (Homo sapiens), sequence (P09038 whole entry, looked up): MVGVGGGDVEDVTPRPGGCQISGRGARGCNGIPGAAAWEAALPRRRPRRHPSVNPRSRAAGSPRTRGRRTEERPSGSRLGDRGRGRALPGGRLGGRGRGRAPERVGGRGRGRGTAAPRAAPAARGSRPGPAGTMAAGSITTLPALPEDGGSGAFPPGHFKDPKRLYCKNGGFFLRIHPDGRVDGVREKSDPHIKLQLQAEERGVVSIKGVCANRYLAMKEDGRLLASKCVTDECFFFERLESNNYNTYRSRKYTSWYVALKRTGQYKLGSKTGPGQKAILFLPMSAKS
Focal adhesion kinase 1 (Homo sapiens), sequence (Q05397 whole entry, looked up): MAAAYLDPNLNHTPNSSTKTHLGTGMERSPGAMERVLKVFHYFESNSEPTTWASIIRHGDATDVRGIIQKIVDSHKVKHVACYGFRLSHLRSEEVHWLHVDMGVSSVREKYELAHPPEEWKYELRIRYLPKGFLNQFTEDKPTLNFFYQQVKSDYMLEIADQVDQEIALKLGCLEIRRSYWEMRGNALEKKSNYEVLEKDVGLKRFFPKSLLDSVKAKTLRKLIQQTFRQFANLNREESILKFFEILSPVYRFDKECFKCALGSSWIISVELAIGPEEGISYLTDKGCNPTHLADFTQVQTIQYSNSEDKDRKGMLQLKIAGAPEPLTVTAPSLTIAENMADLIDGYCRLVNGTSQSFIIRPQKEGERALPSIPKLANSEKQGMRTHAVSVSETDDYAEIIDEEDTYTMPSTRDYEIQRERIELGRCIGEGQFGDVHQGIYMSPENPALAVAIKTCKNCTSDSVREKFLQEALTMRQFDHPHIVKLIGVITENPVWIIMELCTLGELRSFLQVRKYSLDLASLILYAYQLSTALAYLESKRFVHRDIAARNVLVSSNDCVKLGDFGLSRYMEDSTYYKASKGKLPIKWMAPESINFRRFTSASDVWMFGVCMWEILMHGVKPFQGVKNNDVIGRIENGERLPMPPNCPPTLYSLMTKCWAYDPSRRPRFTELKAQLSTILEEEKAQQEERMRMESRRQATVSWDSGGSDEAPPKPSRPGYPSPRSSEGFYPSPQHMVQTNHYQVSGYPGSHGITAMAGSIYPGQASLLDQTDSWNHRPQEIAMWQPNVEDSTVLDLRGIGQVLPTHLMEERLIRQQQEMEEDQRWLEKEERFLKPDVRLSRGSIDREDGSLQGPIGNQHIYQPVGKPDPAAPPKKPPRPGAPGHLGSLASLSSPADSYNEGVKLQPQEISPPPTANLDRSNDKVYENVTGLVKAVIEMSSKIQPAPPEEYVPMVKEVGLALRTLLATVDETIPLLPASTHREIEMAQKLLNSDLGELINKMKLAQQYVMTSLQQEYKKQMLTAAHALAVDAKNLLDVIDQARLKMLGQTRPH

SMILES | composite z-score (Albumin (Bos taurus)) | composite Z-score [1] | composite z-score [2] | composite z-score [3] | composite z-score [4] | composite z-score [5] | composite z-score [6] | composite z-score (Sam68 (KHDRBS1)) | composite z-score [7] | composite z-score [8] | composite z-score [9] | composite z-score [10] | composite z-score [11] | composite z-score [12] | composite z-score [13] | composite z-score [14] | z-score [15] | composite z-score (Lefty1) | composite z-score [16] | z-score [17]
COc1ccc([Si](C)(C)[C@H]2[C@H](CC(=O)N3CCC[C@H]3CO)O[C@@]3(C(=O)N(Cc4ccc(N5C(=O)c6cccc7cccc5c67)cc4)c4ccccc43)[C@@H]2C)cc1 | 0.121 | 0.829 (inactive) | 0.171 | -0.146 | 0.409 | 1.23 | 0.206 | 1.29 | 0.634 | 1.13 | 1.7 | 1.17 | 1.18 | 0.864 | 1.07 | 1.21 | 0.285 | 1.48 | 0.682 | 0.0355 (inactive)
COc1ccc(C#Cc2ccc3c(c2)[C@]2(C(=O)N3)[C@H](C(N)=O)[C@H]3C(=O)O[C@H](c4ccccc4)[C@H](c4ccccc4)N3[C@@H]2c2ccc(O)cc2)cc1 | 0.49 | 0.312 (inactive) | -0.0947 | -0.148 | 0.414 | 2.27 | 0.211 | 0.902 | -0.0806 | 0.985 | 1.69 | 1.22 | 1.6 | 0.844 | 0.658 | 0.717 | -1.4 | 0.339 | 0.317 | 0.734 (inactive)
CC(C)N1CC=CC23O[C@@H]4C=CCOC(=O)[C@@H]4[C@H]2C(=O)N(CCCCCCO)[C@@H]3C1=O (stereo not given in full) | 0.771 | 0.714 (inactive) | -0.0697 | -0.0451 | 0.923 | -0.0499 | 1.15 | -0.351 | -1.17 | -0.82 | -0.249 | -0.407 | -0.181 | -1.66 | -0.663 | -1.19 | -0.525 | -0.0359 | 0.666 | 0.287 (inactive)
C=CCC(OC(C)=O)[C@@H]1[C@@H](N(Cc2ccc(-c3ccccc3)cc2)C(=O)Cc2ccc(OC)cc2)c2cc(OCCCO)ccc2N1C(=O)c1ccc(-c2ccccc2)cc1 (stereo not given in full) | -0.146 | -0.427 (inactive) | 0.268 | 0.0224 | 0.204 | -0.0315 | 0.394 | -0.323 | 0.268 | -0.781 | -0.163 | 0.152 | 0.855 | 0.137 | 0.409 | -0.0805 | 2.32 | 0.182 | 0.495 | -0.663 (inactive)
COCCCNC(=O)[C@@]1(Cc2ccccc2N=[N+]=[N-])N=C(c2ccc(OCCCO)cc2)O[C@H]1c1ccccc1CN=[N+]=[N-] | 0.771 | 0.103 (inactive) | 0.315 | 0.034 | 0.697 | 2.69 | 0.565 | 1.29 | -0.508 | 1.01 | 2.71 | 1.23 | 1.06 | 0.998 | 1.04 | 0.969 | 1.64 | -0.113 | 1.05 | -3.93 (inactive)
CCCNC(=O)[C@@]1(Sc2ccc(C)cc2)CC(=O)N(Cc2ccccc2)[C@@H]1c1ccc(CO)cc1I | -0.793 | -0.163 (inactive) | 0.147 | -0.115 | 0.405 | 0.644 | 1.01 | 0.827 | 0.678 | 0.082 | 0.381 | 0.561 | 0.0147 | -0.122 | 1.38 | 1.16 | 0.651 | 0.427 | 0.996 | 0.0043 (inactive)
C=CCOC(=O)[C@H]1[C@@H]2C(=O)O[C@@H](c3ccccc3)[C@@H](c3ccccc3)N2[C@@H](c2ccc(OCCOC(=O)[C@H]3C[C@H]4C(=O)N[C@@H](CCCCN(C)C)C(=O)N4[C@H]3c3ccc(O)cc3)cc2)[C@]12C(=O)Nc1ccccc12 | -0.144 | -0.168 (inactive) | 0.272 | -0.185 | 0.415 | 1.48 | 0.0568 | 1.29 | 1.21 | 1.1 | -0.127 | 1.13 | 0.806 | -0.104 | 1.43 | 1.59 | -0.58 | 1.5 | 0.0515 | -0.552 (inactive)
NC(=O)NCC#Cc1ccc2c(c1)[C@]1(C(=O)N2)[C@H](c2ccc(O)cc2)N2[C@H](c3ccccc3)[C@H](c3ccccc3)OC(=O)[C@H]2[C@@H]1C(N)=O | -0.624 | 0.251 (inactive) | -0.279 | 0.104 | 0.263 | 0.409 | -0.0995 | -0.144 | -0.162 | -0.608 | 0.184 | -1.21 | -0.549 | -0.934 | -0.0645 | -0.219 | -0.65 | -0.295 | -0.784 | -0.22 (inactive)
CCCCCCCCCCC(O)C1C=CC2C(=O)NC(=O)C2N1Nc1ccccn1 (stereo not given) | 0.616 | -0.118 (inactive) | 0.0159 | 0.0118 | 0.287 | 1.85 | -0.0065 | -0.182 | -0.9 | 0.709 | 0.121 | 0.749 | 0.675 | 0.666 | -0.008 | -1.4 | 0.706 | -0.458 | 0.331 | -0.765 (inactive)
COC(=O)C(CC#Cc1ccc2c(c1)[C@]1(C(=O)N2)[C@H](c2ccc(O)cc2)N2[C@H](c3ccccc3)[C@H](c3ccccc3)OC(=O)[C@H]2[C@@H]1C(=O)O)C(=O)OC | 0.587 | 0.877 (inactive) | 0.18 | -0.0891 | 0.766 | 1.07 | 0.308 | 0.318 | -0.3 | 0.819 | 0.124 | 0.56 | 0.318 | 0.298 | 0.879 | -0.12 | -0.233 | 0.369 | -0.22 | -0.462 (inactive)
